In PubChem BioAssay AID504832 (National Center for Advancing Translational Sciences (NCATS), 2011):
In all, about 310,000 compounds went through this assay and about 18,000 (5.8%) were called active. Not shown: some 22% with an inconclusive outcome. The call rests on the fitted dose curve; in most records, active means well fitted inhibition curve with a large enough effect; inconclusive means small, poorly fitted or top-dose-only effect, or another doubt; inactive means no such curve, though single readings can be large or run the other way. What follows is part of a selection rich in actives, with near analogues and random picks from the rest.

Test: Primary qHTS for delayed death inhibitors of the malarial parasite plastid, 48 hour incubation
Conditions: P. falciparum luciferase growth in erythrocytes; series mostly up to 28.7 µM; activity change, negative = inhibition: at the top concentration
Outline: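 Here the parasites carry a stable luciferase gene and grow inside erythrocytes in Albumax-based RPMI medium with compound for one erythrocytic cycle. Activity is scored as loss of luminescent signal.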
On the % scale 0 is the no-effect control and ±100 the full control effect; potency means the concentration at half of the fitted maximal effect.

| Structure (SMILES) | activity change, negative = inhibition | Potency |
| --- | --- | --- |
| COc1ccc(N2CCN(S(=O)(=O)c3ccc4c(c3)NC(=O)C(C)C(=O)N4)CC2)cc1 (centres undefined) | 6.59% (inactive) | – |
| Cc1cc(C(=O)NC2CC(C)(C)Cc3c2cnn3-c2ccccc2)n[nH]1 (centres undefined) | -17% (inactive) | – |
| Cc1ccc(N(C(=O)Cc2cccs2)C(C(=O)NCC2CCCO2)c2ccncc2)cc1 (centres undefined) | -1.9% (inactive) | – |
| Cc1csc(SCC(=O)N(c2ccccc2)C(C)C)n1 | – | 10.4 µM (active) |
| CCN1CCN(C(=O)C2CCCN(S(=O)(=O)c3ccc(OC)c(OC)c3)C2)CC1 (centres undefined) | 4.01% (inactive) | – |
| O=C(COc1ccc(Cl)cc1)NCCS(=O)(=O)N1CCN(c2ccc(F)cc2)CC1 | -29.8% (inactive) | – |
| Oc1ccccc1C1=NN(c2ccccc2)C(c2ccccc2)C1 (centres undefined) | – | 1.31 µM (active) |
| C=CCOc1ccc(/C=C/C(=O)OCC(=O)NC(C)c2ccc(F)cc2)cc1 (centres undefined) | 0% (inactive) | – |
| COc1ccc(CCNC(=O)CN2CCC(n3nnc4cc(F)ccc43)CC2)cc1OC | – | 7.38 µM (active) |
| COc1ccc(OC)c(NC(=O)Cc2cccs2)c1 | -3.98% (inactive) | – |
| O=C(NC1CCN(Cc2ccccc2)CC1)c1c(F)cccc1F | -5.58% (inactive) | – |
| CSCCC(NC(=O)c1ccccc1)C(=O)N1CCN(Cc2ccc(Cl)cc2)CC1 (centres undefined) | – | 2.94 µM (active) |
| Cc1cccc(N(C(=O)Cn2nnc(-c3ccc(C)o3)n2)C(C(=O)NC2CCCC2)c2ccncc2)c1 (centres undefined) | 0% (inactive) | – |
| C/C(=N/NC(=O)CN1CCN(S(=O)(=O)c2ccc(Br)cc2)CC1)c1ccncc1 | 0% (inactive) | – |
| Cc1ccc(C(C(=O)NCC2CCCO2)N(C(=O)c2snc(C(N)=O)c2N)c2ccc(C(C)C)cc2)o1 (centres undefined) | – | 9.28 µM (active) |
| Cc1cc(C)c2[nH]c(=O)c(CN(Cc3ccccc3)C(=S)NCCCN(C)C)cc2c1 | – | 13.1 µM (active) |
| Cc1ccc(C)c(OCCC(=O)OCC(=O)NC(=O)NCc2ccccc2)c1 | -8.03% (inactive) | – |
| CCOC(=O)C1=C(c2ccccc2)NC(=S)NC1c1ccc(Cl)cc1 (centres undefined) | -22.2% (inactive) | – |
| COc1cccc(OC)c1C(=O)NC(=S)Nc1ccc(N2CCOCC2)c(Cl)c1 | – | 14.7 µM (active) |
| CS(=O)(=O)c1ccc(C(=O)OCC(=O)NNC(=O)COc2ccc(Cl)cc2)cc1 | 11.1% (inactive) | – |
| Cc1ccc(C(=O)C(C)OC(=O)Cc2n[nH]c(=O)c3ccccc23)cc1C (centres undefined) | 9.11% (inactive) | – |
| CSc1ccc(Cl)c(C(=O)OCC(=O)N2CCNC2=O)c1 | -4.4% (inactive) | – |
| Cc1onc(-c2c(Cl)cccc2Cl)c1C(=O)NNC(=O)c1c(-c2c(Cl)cccc2Cl)noc1C | – | 8.28 µM (active) |
| O=C(CCc1ccccc1)NCc1cccnc1 | 1.54% (inactive) | – |
| COc1ccc(C(=O)Nc2ccc(C(=O)NCC3CCCO3)cc2)c(OC)c1OC (centres undefined) | -27.4% (inactive) | – |
| CC(=O)c1ccc(S(=O)(=O)NCc2nnnn2-c2ccccc2)cc1 | 4.77% (inactive) | – |
| Cc1ccc2nc(NC(=O)C3CSC4(C)CCC(=O)N34)sc2c1 (centres undefined) | 35.9% (inactive) | – |

| Structure (SMILES) | activity change, negative = inhibition | Potency |
| --- | --- | --- |
| Cc1ccc(CNC(=O)c2c(-c3ccccc3)noc2C)cc1 | 2.95% [at 0.00184 µM] (inactive) | – |
| CCCn1nc(NS(=O)(=O)c2ccccc2)c2cc3cc(C)ccc3nc21 | 8.29% (inactive) | – |
| O=[N+]([O-])c1cc(C(F)(F)F)ccc1NCCc1ccncc1 | -26% (inactive) | – |
| COc1cc(N=Cc2c(O)c3ccccc3oc2=O)c(OC)cc1Cl | 1.98% (inactive) | – |
| CCc1ccccc1NC(=O)CCOc1ccccc1 | -6.71% (inactive) | – |
| CC(=O)N1CC(=O)N(CC(=O)Nc2ccc(Br)cc2)C1=S | 12.7% (inactive) | – |
| COC(=O)c1cc(C(=O)CSc2nc(C)cc(C)n2)ccc1O | 54.2% (inactive) | – |
| CC(C)(C)NC(=O)NC(=O)COC(=O)Cc1ccc(Cl)cc1Cl | 15% (inactive) | – |
| Cc1nn(C(=O)c2ccoc2C)c(N)c1-c1ccccc1 | 23.2% (inactive) | – |
| Cc1nn(-c2ccccc2)c2c1C(c1ccc(F)cc1)C(C#N)=C(N)O2 (centres undefined) | -21.9% (inactive) | – |
| COCCCn1c(SCc2cccc(OC)c2)nc2cc(OC)c(OC)cc2c1=N | – | 2.62 µM (active) |
| Cc1cc(C)n2nc(CNS(=O)(=O)c3c(F)c(F)c(F)c(F)c3F)nc2n1 | 0% (inactive) | – |
| OCC1(CCOc2ccccc2)CCN(Cc2cn[nH]c2-c2ccccc2)CC1 | -18.6% (inactive) | – |
| CC(C)(CNC(=O)Cc1ccc(Cl)cc1Cl)N1CCOCC1 | 4.95% (inactive) | – |
| COc1ccccc1CN1CC(C(=O)NCCc2cn[nH]c2)CCC1=O (centres undefined) | 6.82% (inactive) | – |
| O=C(CN1CCN(C(=O)C2CCCO2)CC1)Nc1c(Cl)cccc1Cl (centres undefined) | 0.239% (inactive) | – |
| Cc1cccc(NC(=O)COC(=O)CCc2ccccc2)c1C | 20.4% (inactive) | – |
| CC(=O)N1CCc2c(sc(NC(=O)CCS(=O)(=O)c3ccc(C)cc3)c2C(N)=O)C1 | -24.3% (inactive) | – |
| O=C(Nc1ccc(S(=O)(=O)Nc2ccccn2)cc1)c1ccccc1 | 16.3% (inactive) | – |
| CC(C)Oc1ccc(S(=O)(=O)N2CCOCC2)cc1NC(=O)C1CCCC1 | -22.1% (inactive) | – |
| Cc1cc(C)nc(S/C=C/C(=O)c2ccccc2)n1 | 0% (inactive) | – |
| COc1ccc(NC(=O)c2nc(-n3nc(C)cc3C)ccc2Cl)cc1Cl | -20.1% (inactive) | – |
| COc1ccccc1C(=O)NCCC(=O)NN1C(=O)NC2(CCCCC2)C1=O | 4.51% (inactive) | – |
| COc1ccc(CCNC2=C(Cl)C(=O)N(Cc3ccccc3)C2=O)cc1OC | – | 11.7 µM (active) |
| COc1ccccc1N1CCC(N2CCN(CC(C)(C)C)C(CCO)C2)CC1 (centres undefined) | -4.92% (inactive) | – |
| c1ccc(NCc2cccc3ccccc23)nc1 | 5.25% (inactive) | – |
| COc1ccc(-n2cc(CN(C)Cc3n[nH]c(=O)[nH]3)c(-c3cccc(F)c3)n2)cc1 | -3.86% (inactive) | – |
